Bioassay records: PubChem, National Center for Advancing Translational Sciences (NCATS)
This is a sample that favours compounds with a hit; in the whole collection about 1.4% have one here.
KCNH2 3.1 inh – blocks the human KCNH2 3.1 channel isoform | AID 720553 | 340,000 compounds, 0.95% hits | activity change, % (tested at about 1.8 µM) | U2OS KCNH2 3.1, thallium flux FluxOr; hits give low values;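 active = maximum activity change below -70%; inconclusive = maximum activity change from -70% to -50%; inactive = maximum activity change above -50%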;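 note: thallium influx rate constant from kinetic fluorescence after stimulation buffer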
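Normalized rate constant (relative to positive and negative DMSO controls) derived from a 2 min kinetic fluorescence read after stimulation; U2OS cells expressing the 3.1 isoform via virus at 1.77 x 10^8 /mL.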
RXFP1 antag – blocks the human relaxin receptor RXFP1 | Q9HBX9 | HEK293-RXFP1, relaxin-stimulated cAMP HTRF, 30 min; hits give low values | activity change, negative = inhibition, % at 57.5 µM | 350,000 compounds, 0.59% hits | AID 1259400;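 active = activity change of -60% or lower, but not beyond a set lower limit; inconclusive = change between -60% and -40%, or beyond the set limit; inactive = change above -40%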
hERG WT inh – inhibitors of human wildtype KCNH2 potassium channel. Q12809. U2OS, BacMam KCNH2, thallium flux FluxOr; hits give low values. activity change, % at 1.84 µM. 340,000 compounds, 0.37% hits;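 active = maximum activity change below -70%; inconclusive = maximum activity change between -70% and -50%; inactive = maximum activity change above -50%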
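U2OS cells were transduced with wild-type KCNH2 virus (2.03 x 10^8 / mL) for 4 h at room temperature, then cultured overnight at 37 C. Thallium flux was read with FluxOr dye. Rate constants were normalized to DMSO controls.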
PTHR1 ag – agonists of human PTHR1 parathyroid hormone receptor; AID 743266; 410,000 compounds, 0.075% hits; Q03431; HEK293 GP2 PTHR1 cells, GloSensor cAMP luminescence, 1 h; Potency, µM (top dose mostly 115 µM), most hits filed as activators; note: nearly all actives have a fitted effect of over 55% in size
Target sequence (Q03431 whole entry, looked up): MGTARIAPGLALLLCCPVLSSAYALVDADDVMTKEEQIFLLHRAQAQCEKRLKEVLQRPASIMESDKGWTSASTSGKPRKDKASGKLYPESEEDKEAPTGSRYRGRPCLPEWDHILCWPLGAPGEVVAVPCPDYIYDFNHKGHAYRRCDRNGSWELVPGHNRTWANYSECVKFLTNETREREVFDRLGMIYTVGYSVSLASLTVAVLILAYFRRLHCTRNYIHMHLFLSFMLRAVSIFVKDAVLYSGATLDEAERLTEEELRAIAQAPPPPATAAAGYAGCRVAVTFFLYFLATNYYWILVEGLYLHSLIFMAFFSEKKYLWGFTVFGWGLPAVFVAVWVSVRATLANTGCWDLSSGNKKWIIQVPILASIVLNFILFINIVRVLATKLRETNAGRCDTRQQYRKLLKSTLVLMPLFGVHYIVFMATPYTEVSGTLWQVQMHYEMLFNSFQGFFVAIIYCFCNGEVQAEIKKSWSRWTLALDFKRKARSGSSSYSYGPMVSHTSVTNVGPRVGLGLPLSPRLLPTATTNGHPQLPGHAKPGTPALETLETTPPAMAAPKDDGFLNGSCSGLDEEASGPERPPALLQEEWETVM
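HEK-293-derived GP2 cells expressing PTHR1 and a GloSensor cAMP reporter, 3,000/well, plated overnight, given luciferin plus IBMX (each 0.5 mM as added) for 1 h at 37 °C, then compound for 1 h at 37 °C. Luminescence was read after 15 min at room temperature.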
RXFP1 agonist – activates the human relaxin receptor RXFP1; AID 2676; 370,000 compounds, 0.3% hits; HEK293T-RXFP1 cAMP TR-FRET, 30 min; response scale: percent of porcine relaxin response, buffer zero; Potency, µM (top dose mostly 57.5 µM), hits mostly activators; note: nearly all actives have a fitted effect of over 60% in size
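HEK293T cells stably expressing RXFP1 were pretreated with the PDE4 inhibitor Ro 20174, exposed to compounds for 30 min at 37C, lysed, and cAMP was read by TR-FRET. Data normalized to buffer (basal) and 29 nM porcine relaxin (100%).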
GRP78 ERSR act – inducers of ER stress response in human glioma cells. U87-MG GRP78 promoter luciferase reporter, 16 h. Potency, µM, usual class: activators. 420,000 compounds, 0.02% hits; note: series mostly up to about 76 µM; nearly all actives have a fitted effect of over 35% in size
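Stably transfected U87-MG human glioma cells carrying a GRP78-based luminescent sensor were seeded at 1000 cells/well, pin-dosed with compounds and incubated 16 h. Luciferase reagent was then added, and end-point luminescence was read after 10 min at room temperature.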
Large screens that a line does not name were inactive. Unless noted, calls come from the whole dose curve; as a rule, active = well fitted curve in the direction sought with a large enough effect; inconclusive = small, poorly fitted or top-dose-only effect, or another doubt; inactive = no such curve, though single readings can be large; an effect the other way counts as inactive or inconclusive.

COc1ccc(C(NC(C)=O)c2ccc3cccnc3c2O)cc1OC (stereo unspecified)	none (no result: KCNH2 3.1 inh, RXFP1 antag, hERG WT inh, PTHR1 ag, RXFP1 agonist)
COc1ccc(-c2nnc(SCC(=O)Nc3ccc(C(=O)O)cc3)n2-c2ccc(Cl)cc2)cc1	none
Cc1sc2ncnc(N3CCN(CCOc4ccc(Cl)cc4)CC3)c2c1C	KCNH2 3.1 inh -79
CCCCN(C)C(=O)C1CCN(Cc2ccc(OCc3ccccc3)cc2)CC1	KCNH2 3.1 inh -74.5
CCOC(=O)c1ccc(NC(=O)/C=C/c2cccs2)cc1	RXFP1 antag -101.5
COc1ccc(-c2onc(C)c2-c2cscn2)c(O)c1	none
COc1ccc(CCNC(=O)Cn2c(=O)n(CC3CCCO3)c(=O)c3cc(OC)c(OC)cc32)cc1OC (stereo unspecified)	KCNH2 3.1 inh -141
O=C(Nc1ccccc1N1CCN(C(=O)c2ccc(Cl)cc2)CC1)c1cccc(F)c1	hERG WT inh inconclusive
Cc1ccc2nc(CCc3nc4ccc(C)cc4[nH]3)[nH]c2c1	none
CCCCC(=O)N1CCCC(c2nc(-c3cccc(OC)c3)no2)C1 (stereo unspecified)	none
CCCCCCCC(=O)Nc1cc(C(=O)NCCC)ccc1N1CCC2(CC1)CC(c1ccccc1)=NO2	KCNH2 3.1 inh -90, hERG WT inh -113 (no result: RXFP1 antag)
Cc1ccc(CN2CCN(CC(=O)NCc3ccccc3)CC2)cc1	RXFP1 antag -99
CCc1sc(C(=O)Nc2ccc3c(c2)OCO3)cc1C	RXFP1 antag -63 (no result: RXFP1 agonist)
Cc1ccc(Oc2ccc3c(c2)C(=O)N(c2ccc(S(=O)(=O)Nc4nccs4)cc2)C3=O)cc1	RXFP1 antag -107
CC1=CC(=O)C(C(C)C)=C/C1=N/OS(=O)(=O)c1ccccc1	RXFP1 antag inconclusive
CC(=O)c1cccc(NC(=O)Cc2cccs2)c1	none
CCOC(=O)c1ccc(NC(=O)CSc2nc3sc(C(=O)O)c(C)c3c(=O)[nH]2)cc1	PTHR1 ag inconclusive
CC(C)NC(=O)N(C)C[C@H]1Oc2ccc(NC(=O)Nc3ccccc3)cc2C(=O)N([C@H](C)CO)C[C@@H]1C	none (no result: RXFP1 antag, RXFP1 agonist)
O=C1/C(=C/c2ccccn2)SC(=S)N1c1ccc(O)cc1	none
COc1ccccc1C(=O)Nc1ccnn1C1CCN(Cc2cn(C)c3ccccc23)CC1	KCNH2 3.1 inh -76.8
Cc1nc(CNS(=O)(=O)c2cc(F)ccc2F)cs1	KCNH2 3.1 inh -181, GRP78 ERSR act inconclusive
Cc1cccc(C)c1OCCNC(=O)OCc1ccccc1	none
Cc1nc(N2CCN(c3ccccn3)CC2)c2c(C)c(C(=O)Nc3ccc(F)cc3Cl)sc2n1	KCNH2 3.1 inh -88
Cc1ccc(OCC(=O)N(Cc2ccco2)Cc2ccco2)cc1C	RXFP1 antag -60.4 (no result: KCNH2 3.1 inh, hERG WT inh)
CCN(CC(=O)NCCc1ccc(S(N)(=O)=O)cc1)Cc1ccccc1	KCNH2 3.1 inh -74
CC1(C)CC(=O)c2ccc(OCc3ccc([N+](=O)[O-])cc3)cc2O1	none
O=C(Nc1ccc(NC(=O)c2cccs2)cc1)c1cccc(Br)c1	none (no result: KCNH2 3.1 inh, hERG WT inh)
COc1ccc(C2NCCC3(O)CCCCC23)c(OC)c1OC (stereo unspecified)	hERG WT inh -296
O=C1/C(=C/c2ccc(N3CCOCC3)o2)SC(=Nc2ccccc2)N1CCc1c[nH]c2ccccc12	RXFP1 antag -81
C=C1CC2C(=O)N(Cc3ccccc3)C(C(=O)O)C1N2C(=O)OC(C)(C)C (stereo unspecified)	none (no result: KCNH2 3.1 inh, RXFP1 antag, hERG WT inh, PTHR1 ag, RXFP1 agonist)
COc1ccc(-n2cc(-c3ccccc3)c3c(=O)[nH]cnc32)cc1	none
O=C(NCCCN1CCc2ccccc2C1)Nc1ccc(Br)cc1	KCNH2 3.1 inh -80
